Reference: PubChem BioAssay (NCATS)
Several values for one entry are separate records, joined by “and”; a condition that tells them apart may be missing. Equal values may be shown once. Activity calls are given as the source filed them. A call without a number means that no potency is given here. Calls follow the shape of the dose curve; as a rule, active = well fitted cell-killing curve with a large enough effect; inconclusive = small, poorly fitted or top-dose-only effect; inactive = flat fitted curve, though single readings scatter.

Assay: Cell Viability - LYMP1-002 - Assay at 24 hr (AID 993)
Details: LYMP1-002 lymphoblastoid cells viability; series mostly up to 92.2 µM
Source text: NIH Chemical Genomics Center [NCGC]
NIH Molecular Libraries Screening Centers Network [MLSCN]
National Institutes of Environmental Health Sciences [NIEHS]
National Toxicology Program [NTP]
We have developed a 1536-well cell-based assay for quantitative high throughput screening (qHTS) against a number of cell lines to determine in vitro cytotoxicity of small molecules. This particular assay uses a human lymphoblastoid cell line (LYMP1-002) purchased from Coriell Institute for Medical Research.
NCGC Assay Protocol Summary:
The CellTiter-Glo luminescent cell viability assay (Promega) is a homogeneous method to measure the number of viable cells in culture. The end point readout of this assay is based on quantitation of intracellular ATP, an indicator of metabolic activity, using the luciferase reaction. Luciferase catalyzes the oxidation of beetle Luciferin to oxyluciferin and light in the presence of ATP. The luminescent signal is proportional to amount of ATP present.
Using the CellTiter-Glo luminescent cell viability assay, the amount of cellular ATP was measured in the lymphoblastoid cell line with complete culture medium following compound treatment for 24 hours. The assay was performed in opaque white Kalypsys 1536-well plates. In the screen, tetraoctylammonium bromide was used as positive control. Library compounds were measured for their ability to cause acute toxicity in the cell line, as reflected by a decrease in intracellular ATP levels, in a concentration-dependent manner. […] AC50 values were determined from concentration-response data modeled with the standard Hill equation.
qHTS protocol for CellTiter Glo lymphoblastoid cellular assay
[Step] [Parameter] [Value] [Description]
1. Reagent; 5 uL; 2500 lymphoblastoid cells/well
2. Time; 5 hr; 37 C incubation
4. Controls; 23 nL; Tetraoctylammonium bromide 6.4pM to 92 uM
5. Time; 24 hr; 37 C incubation
6. Reagent; 5 uL; CellTiter Glo reagent
7. Time; 30 min; Room Temperature
8. Detection; Luminescence; Viewlux plate reader
Keywords: cell viability, cytotoxicity, lymphoblastoid cell line, luminescence, NTPHTS, NTPHTS_NCGC, NIEHS, DSSTox, MLSMR, MLSCN, NIH Roadmap, qHTS, NCGC
Potency is read from the fitted curve at half-maximal effect.

Q: Which Potency does the source give for `C(=NC1CCCCC1)=NC1CCCCC1` here?
A: inactive

Q: For `CC(C)CC(C)Nc1ccc(Nc2ccccc2)cc1` (stereo not drawn), which Potency is on record?
A: 39.8 µM (active)

Q: With `ClC1=C(Cl)C2(Cl)C3C(Cl)C(Cl)CC3C1(Cl)C2(Cl)Cl` (stereo not drawn) as the compound, how does the Potency read?
A: inactive

Q: Which Potency does the source give for `O=C1C2(Cl)C3(Cl)C4(Cl)C(Cl)(Cl)C5(Cl)C3(Cl)C1(Cl)C5(Cl)C24Cl` (stereo not drawn) here?
A: 31.6 µM (active) and 79.4 µM (active)

Q: With `CN(C)c1ccc(N=O)cc1` as the compound, how does the Potency read?
A: 3.98 µM (active)

Q: With `CCCCCCCCn1sccc1=O` as the compound, how does the Potency read?
A: 12.6 µM (active)

Q: For `C=CC(=O)OCC(CO)(COC(=O)C=C)COC(=O)C=C`, which Potency is on record?
A: 3.98 µM (active)

Q: For `FC(F)(F)c1ccc(Cl)cc1`, which Potency is on record?
A: inactive

Q: With `N#CSCSC#N` as the compound, how does the Potency read?
A: 12.6 µM (active)

Q: For `O=C(O)C1C(C(=O)O)C2(Cl)C(Cl)=C(Cl)C1(Cl)C2(Cl)Cl` (stereo not drawn), which Potency is on record?
A: inactive

Q: With `OC(c1ccc(Cl)cc1)(c1ccc(Cl)cc1)C(Cl)(Cl)Cl` as the compound, how does the Potency read?
A: inactive

Q: For `CC(=O)[O-].CC(=O)[O-].O.O.[Cd+2]`, which Potency is on record?
A: inactive

Q: For `N#CC(Cl)Cl`, which Potency is on record?
A: inactive

Q: With `O=[N+]([O-])c1cc(C(F)(F)F)cc([N+](=O)[O-])c1Cl` as the compound, how does the Potency read?
A: inactive

Q: Which Potency does the source give for `c1ccc2cc3c(cc2c1)-c1cccc2cccc-3c12` here?
A: inactive

Q: With `Nc1ccccc1C(=O)OCCc1ccccc1` as the compound, how does the Potency read?
A: inactive

Q: Which Potency does the source give for `C#CCO` here?
A: inactive

Q: For `Oc1c(Br)c(Br)c(Br)c(Br)c1Br`, which Potency is on record?
A: inactive

Q: For `C[C@@H]1CC[C@@]2(OC1)O[C@H]1[C@@H](O)[C@H]3[C@@H]4CC[C@H]5C[C@@H](O[C@@H]6O[C@H](CO)[C@H](O[C@@H]7O[C@H](CO)[C@@H](O)[C@H](O[C@@H]8OC[C@@H](O)[C@H](O)[C@H]8O)[C@H]7O[C@@H]7O[C@H](CO)[C@@H](O)[C@H](O[C@@H]8O[C@H](CO)[C@@H](O)[C@H](O)[C@H]8O)[C@H]7O)[C@H](O)[C@H]6O)[C@H](O)C[C@]5(C)[C@H]4CC[C@]3(C)[C@H]1[C@@H]2C`, which Potency is on record?
A: 7.94 µM (active)

Q: With `[CH3][Hg][Cl]` as the compound, how does the Potency read?
A: 39.8 µM (active)

Q: For `O=[N+]([O-])C(Br)Br`, which Potency is on record?
A: inactive

Q: With `O=Nc1ccc(Nc2ccccc2)cc1` as the compound, how does the Potency read?
A: 7.94 µM (active)

Q: With `COP(=O)(OC)O/C(=C\Cl)c1cc(Cl)c(Cl)cc1Cl` as the compound, how does the Potency read?
A: inactive
